Laboratory results published in the OligoGym collection.

Target: STAP2
Experiment: pooled miR-30 sensor sort-seq; sequence = guide strand
Conditions: shRNA

Compared with TTCCACATCGATCACGTACTTG, TTCTCATAGTCAACAGCTGGGC is lower in sensor-assay potency score (higher = more potent): -0.479 for the first, -0.883 for the second.

Compared with TAGTTCTCTTCCTGGTTCGGTA, TTCTTCTGTAGCTCTGCCGTCA is higher in sensor-assay potency score (higher = more potent): -0.765 for the first, -0.496 for the second.

Going from TAGCCTAGCACCTTCTCGTAGT to TTCTTCTCTAGAAAGCTCTCAT, the sensor-assay potency score (higher = more potent) rises from -0.174 to -0.00657.

Compared with TAGAAAGCTCTCATAGTAGTGT, TACCTTGAACTTGATCTCCTGA is lower in sensor-assay potency score (higher = more potent): 0.706 for the first, 0.355 for the second.

Target: STARD13
Experiment: as above
Conditions: shRNA

Going from ATGAACTTTGGAACTGACCATG to TGACCTTTCAGGTCTATCCTGC, the sensor-assay potency score (higher = more potent) rises from -1.26 to 0.102.

Going from TTGCTGAATACTTTGAGGCAGG to TAGTCGGGAACTTTCATCCTCT, the sensor-assay potency score (higher = more potent) rises from -0.948 to 0.0488.

First: TATAACTGAGCGTATTGCGGGA
Second: TTAGTCGTCTGCAAAGAGGTTC
The sensor-assay potency score (higher = more potent) of the first is lower: -0.462 for the first, -0.341 for the second.

Compared with TATTTCTTCTGTATGACTCGTG, TTGTCATAGATACTGACTCGGC is lower in sensor-assay potency score (higher = more potent): 0.941 for the first, -0.87 for the second.

Going from TTGTAGTCTGATCAAATCGCAA to TTGTTCAACGTATTTAGTCGTC, the sensor-assay potency score (higher = more potent) rises from -1.15 to -0.155.

Compared with TTGAATTTTAGTCACTAGCTGA, TTTGTAGTCGGGAACTTTCATC is lower in sensor-assay potency score (higher = more potent): -0.1 for the first, -0.697 for the second.
